# Assay results reported in PMC12350791.
# Target: PRPF8 (UniProt Q6P2Q9)
# Assay: cross-linking mass spectrometry
# Conditions: DSBSO, in cells or nuclear extract, not told apart
# PLRG1, O43660, sequence (O43660 whole entry): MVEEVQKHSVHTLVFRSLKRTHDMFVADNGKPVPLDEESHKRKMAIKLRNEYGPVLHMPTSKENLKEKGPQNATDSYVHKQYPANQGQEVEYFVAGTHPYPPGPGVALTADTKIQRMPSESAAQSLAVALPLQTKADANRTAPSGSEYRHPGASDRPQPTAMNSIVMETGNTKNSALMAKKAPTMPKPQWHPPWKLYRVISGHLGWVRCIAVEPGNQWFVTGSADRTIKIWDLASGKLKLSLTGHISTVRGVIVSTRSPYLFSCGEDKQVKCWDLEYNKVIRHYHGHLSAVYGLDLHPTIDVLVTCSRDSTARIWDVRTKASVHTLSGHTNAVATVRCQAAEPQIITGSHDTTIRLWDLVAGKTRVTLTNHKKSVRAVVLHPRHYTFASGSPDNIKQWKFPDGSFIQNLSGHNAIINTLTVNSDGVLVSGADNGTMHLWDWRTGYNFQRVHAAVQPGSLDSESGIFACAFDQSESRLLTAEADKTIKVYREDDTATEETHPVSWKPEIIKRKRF
# EFTUD2, Q15029, sequence (Q15029 whole entry): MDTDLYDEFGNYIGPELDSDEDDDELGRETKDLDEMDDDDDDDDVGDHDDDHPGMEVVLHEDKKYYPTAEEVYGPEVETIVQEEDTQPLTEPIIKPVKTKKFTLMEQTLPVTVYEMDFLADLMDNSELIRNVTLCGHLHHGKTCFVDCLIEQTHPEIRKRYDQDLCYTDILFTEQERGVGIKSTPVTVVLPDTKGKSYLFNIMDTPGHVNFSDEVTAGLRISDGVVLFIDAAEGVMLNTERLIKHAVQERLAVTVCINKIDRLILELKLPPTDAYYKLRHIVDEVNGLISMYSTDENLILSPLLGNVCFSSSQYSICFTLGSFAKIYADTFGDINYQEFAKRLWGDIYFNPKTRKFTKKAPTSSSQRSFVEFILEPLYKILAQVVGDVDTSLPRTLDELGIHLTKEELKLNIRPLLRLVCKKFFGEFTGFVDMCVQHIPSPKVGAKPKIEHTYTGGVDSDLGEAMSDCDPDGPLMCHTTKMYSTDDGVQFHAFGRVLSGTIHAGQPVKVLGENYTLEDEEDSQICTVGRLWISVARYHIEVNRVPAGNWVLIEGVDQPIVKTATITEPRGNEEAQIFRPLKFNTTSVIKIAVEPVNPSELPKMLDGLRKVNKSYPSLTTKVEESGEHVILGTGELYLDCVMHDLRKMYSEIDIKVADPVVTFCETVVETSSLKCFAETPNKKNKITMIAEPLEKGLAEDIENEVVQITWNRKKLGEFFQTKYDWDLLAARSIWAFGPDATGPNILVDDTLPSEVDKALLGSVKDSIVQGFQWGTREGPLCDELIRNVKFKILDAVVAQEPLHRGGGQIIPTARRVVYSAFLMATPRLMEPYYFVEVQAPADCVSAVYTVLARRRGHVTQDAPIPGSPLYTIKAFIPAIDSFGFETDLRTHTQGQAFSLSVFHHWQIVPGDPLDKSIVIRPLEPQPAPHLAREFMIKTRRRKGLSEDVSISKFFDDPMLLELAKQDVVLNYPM
# USP39, Q53GS9, sequence (Q53GS9 whole entry): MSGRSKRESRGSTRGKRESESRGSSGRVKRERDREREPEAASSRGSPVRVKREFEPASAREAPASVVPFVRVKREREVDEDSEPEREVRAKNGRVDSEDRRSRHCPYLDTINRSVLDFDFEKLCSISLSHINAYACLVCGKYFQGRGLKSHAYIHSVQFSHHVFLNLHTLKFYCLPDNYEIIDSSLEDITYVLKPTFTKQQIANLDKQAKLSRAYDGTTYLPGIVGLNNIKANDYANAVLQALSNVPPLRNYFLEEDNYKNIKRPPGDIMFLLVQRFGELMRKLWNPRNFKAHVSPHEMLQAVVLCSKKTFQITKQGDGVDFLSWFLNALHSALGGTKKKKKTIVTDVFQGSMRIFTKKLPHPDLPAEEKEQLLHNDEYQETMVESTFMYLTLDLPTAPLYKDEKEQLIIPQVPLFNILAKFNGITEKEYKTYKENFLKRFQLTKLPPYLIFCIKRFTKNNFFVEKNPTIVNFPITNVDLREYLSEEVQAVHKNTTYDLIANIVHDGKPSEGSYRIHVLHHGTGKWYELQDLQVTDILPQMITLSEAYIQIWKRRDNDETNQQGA
row,Substance,cross-linked residues
1,"EFTUD2, Q15029",K405 - K218
2,"PLRG1, O43660",K320 - K666
3,"USP39, Q53GS9",K508 - K983
